Bioassay records from PubChem.
Gal4-VP16 FLuc – VP16 counterscreen qHTS for inhibitors of ROR gamma transcriptional activity. Drosophila S2 Gal4-VP16 UAS-luciferase, luminescence, 20 h. Potency, µM (series often up to 53.6 µM), inactives show top-dose activity, negative = inhibition, actives largely listed as inhibitors. 310,000 tested, 3.5% active. AID 2546, 2010;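 further: Gal4-VP16 expression switched on by copper sulfate through the metallothionein promoter; potency means the concentration at half of the fitted maximal effect; on the % scale 0 is the no-effect control and ±100 the full control effect; nearly all actives have a fitted effect of over 50% in size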
BCR signal inh – qHTS Assay to Find Inhibitors of Chronic Active B-Cell Receptor Signaling | AID 493014, 2011 | 340,000 tested, 0.05% active | ABC-DLBCL IkBa-CBG/CBR reporter, luminescence ratio, 4 h | Potency, µM (series often up to 46.1 µM), for the others: at the top dose activity change, negative = inhibition, hits mostly inhibitors; active means well fitted inhibition curve with a large enough effect in the signal ratio, with a control signal flat, not every such curve was filed as active; inconclusive means small, poorly fitted or top-dose-only effect, or effect the other way, or a change in a side signal; the % refers to the signal ratio;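 further: potency means the concentration at half of the fitted maximal effect; plate controls were basal doxycycline-induced cells for no effect and cells given 10 µM MG132 for full effect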
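TMD8 ABC-DLBCL cells carrying doxycycline-inducible green luciferase fused to IkappaBalpha plus unfused red luciferase were exposed to compounds (up to 46 uM) for 4 hrs at 37C. Activity came from the overlap-corrected green/red luminescence ratio.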
Giardia kill – Small Molecules that selectively kill Giardia lamblia: qHTS; Giardia lamblia trophozoite viability; activity change, % at 7.66 µM, hits read low; 340,000 tested, 0.15% active; AID 540267, 2011; in the data active means activity change below about -80%; inconclusive means between about -30% and that limit;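 further: parasites exposed to compound for two days anaerobically before the ATP read; on the % scale 0 is the no-effect control and ±100 the full control effect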
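Trophozoite viability was measured as ATP-dependent luminescence, read 15-30 min after reagent addition. Before that, parasites at 100 cells/well were exposed to compounds for 48 h, anaerobically, at 37 deg C.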
SW480 rerep – A quantitative high throughput screen for small molecules that induce DNA re-replication in SW480 colon adenocarcinoma cells; 340,000 tested, 1.8% active; SW480 DNA re-replication, Hoechst DNA content imaging, 48 h; AID 624297, 2012; Potency, µM (highest dose often 46.1 µM), inactives show top-dose re-replication activation, actives largely listed as activators; further: potency means the concentration at half of the fitted maximal effect; % of control where 0% means no effect; nearly all actives have a fitted effect of over 55% in size
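Treated cells incubate 48 hr (37 C, 5% CO2), are stained 40 min with Hoechst, and nuclear fluorescence is enumerated; a rise in nuclei with high DNA signal marks re-replication.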
RORgamma inh – qHTS for inhibitors of ROR gamma transcriptional activity; 310,000 tested, 5.4% active; Potency, µM (series often up to 53.6 µM), for the others: at the top dose activity change, negative = inhibition, actives largely listed as inhibitors; Drosophila S2 Gal4-RORgamma UAS-luciferase reporter, 20 h; Nuclear receptor ROR-gamma (Mus musculus), P51450; further: potency means the concentration at half of the fitted maximal effect; on the % scale 0 is the no-effect control and ±100 the full control effect; nearly all actives have a fitted effect of over 60% in size
Target sequence (P51450 whole entry, looked up, the tested form may be a part): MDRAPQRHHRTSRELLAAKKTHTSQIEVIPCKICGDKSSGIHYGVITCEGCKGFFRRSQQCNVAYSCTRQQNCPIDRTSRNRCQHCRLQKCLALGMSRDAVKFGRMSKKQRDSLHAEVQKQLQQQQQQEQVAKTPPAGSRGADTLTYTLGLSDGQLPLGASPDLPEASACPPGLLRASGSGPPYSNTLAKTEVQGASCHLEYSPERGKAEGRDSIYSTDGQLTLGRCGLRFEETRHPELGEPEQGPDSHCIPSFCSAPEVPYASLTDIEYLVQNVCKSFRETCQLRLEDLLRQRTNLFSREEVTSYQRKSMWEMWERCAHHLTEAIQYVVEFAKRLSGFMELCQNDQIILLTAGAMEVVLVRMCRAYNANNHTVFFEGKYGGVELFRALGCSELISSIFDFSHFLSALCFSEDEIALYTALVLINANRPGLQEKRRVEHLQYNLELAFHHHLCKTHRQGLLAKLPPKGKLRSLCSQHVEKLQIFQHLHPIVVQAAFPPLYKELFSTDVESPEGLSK
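Using a luciferase readout, inhibitors were identified by reduced reporter activity in Drosophila cells coexpressing a copper-inducible Gal4–ROR gamma fusion and UAS-driven Photinus luciferase, incubated 20 hr after 700 uM copper sulfate.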
MCF10A rerep – A quantitative high throughput screen for small molecules that induce DNA re-replication in MCF 10a normal breast cells. Potency, µM (doses to about 46.1 µM), inactives show top-dose activity, positive = re-replication, actives largely listed as activators. AID 624296, 2012. 350,000 tested, 2.9% active. MCF 10A DNA re-replication, Hoechst nuclear intensity, 48 h; further: potency means the concentration at half of the fitted maximal effect; % of control where 0% means no effect; nearly all actives have a fitted effect of over 50% in size
* marks the source's active call; other numbers are inactive results. Hits are enriched below; roughly 8.3% of the tested compounds scored in any of these assays. Unless noted, the call rests on the fitted dose curve; in most records, active means well fitted curve in the direction sought with a large enough effect; inconclusive means small, poorly fitted or top-dose-only effect, or another doubt; inactive means no such curve, though single readings can be large; an effect the other way counts as inactive or inconclusive.

For CCn1cc([N+](=O)[O-])c(C(=O)N2N=C(c3ccc4ccccc4c3)CC2c2ccccc2O)n1 (centres undefined) the results were Gal4-VP16 FLuc -27.9%, BCR signal inh inconclusive, Giardia kill -10.5, SW480 rerep 23.4%, RORgamma inh -6.1% and MCF10A rerep inconclusive.
`CCCCn1c(-c2nonc2N)nc2ccccc21` gave Gal4-VP16 FLuc -11.6%, BCR signal inh 9.3%, Giardia kill 3.8, SW480 rerep inconclusive, RORgamma inh inconclusive and MCF10A rerep inconclusive.
Screening Cc1cc(C)c(N(Cc2ccccc2)S(=O)(=O)c2ccc(OCCNC(=O)c3cc4ccccc4o3)cc2)c(C(=O)NO)c1 returned Gal4-VP16 FLuc inconclusive and RORgamma inh 10µM*.
`CCC(=O)Nc1ccc(OC)cc1OC` gave Gal4-VP16 FLuc -3.2%, BCR signal inh 4.0%, Giardia kill 5.0, SW480 rerep 16.7%, RORgamma inh 7.3% and MCF10A rerep inconclusive.
For O=C(O)CCn1c(-c2ccccn2)nc2ccccc21 the results were Gal4-VP16 FLuc -6.0%, BCR signal inh -0.2%, Giardia kill -8.2, SW480 rerep -14.2%, RORgamma inh -28.2% and MCF10A rerep -4.3%.
For Cc1nc(NC(=O)c2ccc(Cl)cc2)sc1Cc1ccc2c(c1)OCO2 the results were Gal4-VP16 FLuc inconclusive, BCR signal inh 4.9%, Giardia kill inconclusive, SW480 rerep 5.8µM*, RORgamma inh inconclusive and MCF10A rerep 2.91µM*.
`COc1ccc(-c2noc(CN3CCCCC3c3nccn3C)n2)cc1` (centres undefined) gave Gal4-VP16 FLuc inconclusive, BCR signal inh 0.6%, Giardia kill 24.7, SW480 rerep 12.3%, RORgamma inh 3.55µM* and MCF10A rerep 4.2%.
CC1S/C(=N/N=C2CCC(C(C)(C)C)CC2)NC1=O (centres undefined) was read as Gal4-VP16 FLuc 5.01µM*, BCR signal inh inconclusive, Giardia kill -1.0, SW480 rerep -4.5%, RORgamma inh 2.51µM* and MCF10A rerep -0.8%.
COC(=O)c1ccc(NC(=S)NC(=O)c2cccnc2)cc1 was read as Gal4-VP16 FLuc inconclusive, BCR signal inh -2.2%, Giardia kill 3.5, SW480 rerep -1.1%, RORgamma inh inconclusive and MCF10A rerep -15.3%.
`C=CCNCc1ccc(C(=O)NCCCCCCC)cc1[N+](=O)[O-]` gave BCR signal inh 1.0%, Giardia kill inconclusive, SW480 rerep -15.9% and MCF10A rerep -9.9%.
Screening C=C(NC(=O)C(=C)NC(=O)c1csc(C2=NC3c4csc(n4)C4NC(=O)c5csc(n5)C(C(C)(O)C(C)O)NC(=O)C5CSC(=N5)/C(=C/C)NC(=O)C(C(C)O)NC(=O)c5csc(n5)C3(CC2)NC(=O)C(C)NC(=O)C(=C)NC(=O)C(=C)NC(=O)C(C(C)C)NC2C=Cc3c(C(C)O)cc(nc3C2O)C(=O)OC4C)n1)C(N)=O (centres undefined) returned Giardia kill -1.2, SW480 rerep 1.16µM* and MCF10A rerep inconclusive.
Screening FC(F)(F)c1cc(NC(=S)Nc2ccc3ccccc3c2)cc(C(F)(F)F)c1 returned Gal4-VP16 FLuc 14.1µM* and RORgamma inh inconclusive.
For Cn1ccnc1C1CCCCN1Cc1nc(-c2ccc3c(c2)OCO3)no1 (centres undefined) the results were Gal4-VP16 FLuc -10.5%, BCR signal inh -5.6%, Giardia kill 2.7, SW480 rerep -0.3%, RORgamma inh inconclusive and MCF10A rerep -1.5%.
Screening CCN1C(=O)/C(=c2\sc3nc(=O)c(Cc4ccccc4)nn3c2=O)c2ccccc21 returned Gal4-VP16 FLuc -10.1%, BCR signal inh 0.1%, Giardia kill -8.3, SW480 rerep -9.9%, RORgamma inh inconclusive and MCF10A rerep 1.7%.
N#CC1=C2SCC(O)(c3ccccc3)N2C(=O)CC1c1cccs1 (centres undefined) was read as Gal4-VP16 FLuc inconclusive, BCR signal inh inconclusive, Giardia kill -3.5, SW480 rerep 7.31µM*, RORgamma inh inconclusive and MCF10A rerep 1.3µM*.
